Source: PubChem BioAssay (NCATS)
Results filed as inconclusive are left out. The list shows a part of the results. The source made the active and inactive calls. Calls come from the whole dose curve; as a rule, active = well fitted curve in the direction sought with a large enough effect; inconclusive = small, poorly fitted or top-dose-only effect, or another doubt; inactive = no such curve, though single readings can be large; an effect the other way counts as inactive or inconclusive.

How the values were obtained:
[1] = MultiTox-Fluor Cytotoxicity Assay - LYMP1-003 - Dead Cells (AID 961); note: nearly all actives have a fitted effect of over 70% in size
How it was run: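 Acute toxicity is scored as increased dead-cell protease activity in human lymphoblastoid LYMP1-003 cells after 16 h compound exposure in complete culture medium. Activity is normalized to DMSO basal and 15 uM tetraoctylammonium bromide as full response.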

[2] = Cell Viability - LYMP2-009 (AID 968); note: nearly all actives have a fitted effect of over 55% in size
[3] = Cell Viability - LYMP2-013 (AID 970); note: nearly all actives have a fitted effect of over 55% in size
How it was run: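 Acute toxicity was measured in human lymphoblastoid cells (2500/well) exposed to compound titrations for 24 hr, with ATP luminescence (CellTiter-Glo) as read-out and AC50 fitted by Hill equation.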

[4] = Cell Viability - LYMP2-015 (AID 971); note: nearly all actives have a fitted effect of over 55% in size
How it was run: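 Acute toxicity was scored as a concentration-dependent drop in intracellular ATP in lymphoblastoid cells after 24 hr compound exposure in complete medium. Detection used CellTiter-Glo luciferase luminescence.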

[5] = Cell Viability - LYMP2-006 (AID 978); note: nearly all actives have a fitted effect of over 60% in size
How it was run: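 Potency values are Hill-fit AC50s for decreases in intracellular ATP (CellTiter-Glo luminescence). LYMP2-006 lymphoblastoid cells, 2500 per well, were exposed to compound in complete culture medium for 24 hr at 37 C.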

[6] = Cell Viability - LYMP2-007 (AID 979);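 note: cells exposed to compound for 24 h before reading; nearly all actives have a fitted effect of over 60% in size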
How it was run: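 Acute toxicity is scored as a concentration-dependent fall in intracellular ATP in human lymphoblastoid cells treated 24 hr at 37 C, measured by luciferase luminescence; Hill-equation modelling yields AC50.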

[7] = target: ATPase family AAA domain-containing protein 5 (Homo sapiens) (UniProt Q96QE3); test: HTS assay for small molecules that inhibit ELG1-dependent DNA repair in human embryonic kidney (HEK293T) cells expressing luciferase-tagged ELG1: Hit Confirmation (AID 624248); conditions: HEK293T ELG1-luciferase levels, luminescence; cells co-treated with 5-fluorouridine; note: nearly all actives have a fitted effect of over 55% in size
Sequence of ATPase family AAA domain-containing protein 5 (Homo sapiens) (Q96QE3 whole entry, looked up, the tested form may be a part): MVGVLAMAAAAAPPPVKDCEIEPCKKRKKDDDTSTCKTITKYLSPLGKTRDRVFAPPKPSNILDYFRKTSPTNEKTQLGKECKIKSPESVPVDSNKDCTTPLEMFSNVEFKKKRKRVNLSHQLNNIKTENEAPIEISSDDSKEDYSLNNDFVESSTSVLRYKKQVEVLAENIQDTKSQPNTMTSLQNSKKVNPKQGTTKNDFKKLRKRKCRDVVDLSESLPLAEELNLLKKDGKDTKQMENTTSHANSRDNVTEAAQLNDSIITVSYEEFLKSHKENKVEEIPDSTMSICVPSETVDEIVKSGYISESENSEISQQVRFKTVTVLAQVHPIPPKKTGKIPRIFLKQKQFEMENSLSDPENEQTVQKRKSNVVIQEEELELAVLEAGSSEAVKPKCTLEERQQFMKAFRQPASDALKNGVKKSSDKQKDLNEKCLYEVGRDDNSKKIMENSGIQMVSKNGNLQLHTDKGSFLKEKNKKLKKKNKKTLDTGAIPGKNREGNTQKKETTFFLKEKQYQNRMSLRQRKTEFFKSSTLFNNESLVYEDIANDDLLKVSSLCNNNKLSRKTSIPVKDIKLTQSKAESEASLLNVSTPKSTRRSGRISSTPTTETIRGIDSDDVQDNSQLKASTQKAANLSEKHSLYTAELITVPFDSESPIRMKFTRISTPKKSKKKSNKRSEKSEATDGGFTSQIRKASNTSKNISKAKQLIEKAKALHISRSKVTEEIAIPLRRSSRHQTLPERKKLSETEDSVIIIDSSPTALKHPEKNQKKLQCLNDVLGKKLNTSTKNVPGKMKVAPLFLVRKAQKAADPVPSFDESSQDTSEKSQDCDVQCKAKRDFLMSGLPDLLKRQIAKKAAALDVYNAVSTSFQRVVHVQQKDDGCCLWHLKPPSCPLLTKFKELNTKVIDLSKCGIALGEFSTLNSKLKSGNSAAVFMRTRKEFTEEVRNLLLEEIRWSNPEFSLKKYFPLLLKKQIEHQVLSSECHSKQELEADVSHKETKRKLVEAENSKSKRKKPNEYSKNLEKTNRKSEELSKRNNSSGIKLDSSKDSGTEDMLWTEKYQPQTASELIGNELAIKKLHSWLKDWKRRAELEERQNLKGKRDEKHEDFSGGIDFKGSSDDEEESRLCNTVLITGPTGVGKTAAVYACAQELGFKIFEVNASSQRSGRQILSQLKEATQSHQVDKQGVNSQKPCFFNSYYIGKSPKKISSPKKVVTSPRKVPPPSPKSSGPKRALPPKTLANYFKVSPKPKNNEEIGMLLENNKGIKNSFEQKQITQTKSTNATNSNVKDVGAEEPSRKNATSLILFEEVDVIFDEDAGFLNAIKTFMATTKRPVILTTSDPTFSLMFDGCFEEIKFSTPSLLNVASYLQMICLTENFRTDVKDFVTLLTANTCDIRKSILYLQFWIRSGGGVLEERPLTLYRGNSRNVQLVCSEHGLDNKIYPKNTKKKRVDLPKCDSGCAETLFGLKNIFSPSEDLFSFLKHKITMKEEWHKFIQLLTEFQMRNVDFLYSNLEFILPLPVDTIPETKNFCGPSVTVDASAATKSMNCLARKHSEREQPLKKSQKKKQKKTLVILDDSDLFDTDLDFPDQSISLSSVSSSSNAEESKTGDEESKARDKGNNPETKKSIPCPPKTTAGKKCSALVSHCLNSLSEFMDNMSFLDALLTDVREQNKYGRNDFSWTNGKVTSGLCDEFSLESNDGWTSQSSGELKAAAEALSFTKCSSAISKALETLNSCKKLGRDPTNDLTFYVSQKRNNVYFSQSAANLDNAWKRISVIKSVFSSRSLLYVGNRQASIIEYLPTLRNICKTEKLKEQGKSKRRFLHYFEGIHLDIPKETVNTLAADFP
How it was run: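 Suppression of ELG1-luciferase signal was read by ONE-Glo luminescence in HEK293T reporter cells after 16 h at 37 C co-treatment with compound and 5-fluorouridine as DNA-damaging agent.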

[8] = target: ATPase family AAA domain-containing protein 5 (Homo sapiens) (UniProt Q96QE3); test: qHTS screen for small molecules that inhibit ELG1-dependent DNA repair in human embryonic kidney (HEK293T) cells expressing luciferase-tagged ELG1: Hit Confirmation using MMS Stimulated ELG1 (AID 624249); conditions: HEK293T luciferase-tagged ELG1 level; note: nearly all actives have a fitted effect of over 60% in size
Excerpt: (§1) Cancer cells divide rapidly compared to normal cells in the body. During cell division, cancer cells need to duplicate their genome by DNA replication. The failure of genome duplication leads to cancer cells' death. Therefore, inhibitors of DNA replication could specifically kill cancer cells. Based on this concept, many chemotherapeutic agents were developed and have been used to treat cancer patients. However, there are a limited number of agents available in the clinical setting, and some of those that do exist have low efficacy and severe side effects. Therefore, if we can find the compounds that effectively block DNA replication either by directly damaging DNA or by inhibiting other cellular mechanisms, the options for cancer treatment will be broadened. With this in mind, we developed a quantitative high-throughput ELG1-luciferase reporter gene assay. Small molecules that specifically block ELG1 function in response to DNA damage can be identified by monitoring the suppression of luciferase activity. […]
ELG1-luc HEK293T cells will be seeded in 1536-well plates at a density of 2,000 cells/well. […] 16 hours following the addition of the compounds, luciferase activity will be measured using Amplight reagent.

[9] = qHTS screen for small molecules that inhibit ELG1-dependent DNA repair: Hit Confirmation with MMS Viability (AID 624251); conditions: Cell viability with MMS;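 note: ELG1-luc HEK293T cells co-treated with 10 µM MMS; viability read 16 h after compound addition; nearly all actives have a fitted effect of over 60% in size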
Excerpt: as §1
ELG1-luc HEK293T cells will be seeded in 1536-well plates at a density of 2,000 cells/well. […] 16 hours following the addition of the compounds, cell viability will be measured using Cell Titer Glo.

Measured: Potency
Potency is the fitted concentration of half-maximal effect.

O=C1C(Cl)=C(Cl)C(=O)C(Cl)=C1Cl
active: [1] 25.1 µM | [2] 20 µM | [3] 31.6 µM | [4] 39.8 µM | [5] 31.6 µM | [6] 15.8 µM

C[C@@]12CC[C@H]3[C@@H](CC[C@]4(O)C[C@H](O)CC[C@@]34C=O)[C@]1(O)CC[C@@H]2C1=CC(=O)OC1
active: [7] 1.07 µM | [8] 0.756 µM | [9] 1.07 µM
